Columns and labels:
Assay in all cases: log2 ratio of Biotin-Ahx-Ub-VS probe labelling (fragment/DMSO); higher = less target engagement (more negative = stronger competition), active = hit call of the paper (q ≤ 0.05, log2 ratio ≤ -1)
Conditions in all cases: compound concentration: 200 uM; treatment time: 3 h
USP42 = biological target: T1, USP42 (UniProt Q9H9J4)
T1 sequence (whole entry): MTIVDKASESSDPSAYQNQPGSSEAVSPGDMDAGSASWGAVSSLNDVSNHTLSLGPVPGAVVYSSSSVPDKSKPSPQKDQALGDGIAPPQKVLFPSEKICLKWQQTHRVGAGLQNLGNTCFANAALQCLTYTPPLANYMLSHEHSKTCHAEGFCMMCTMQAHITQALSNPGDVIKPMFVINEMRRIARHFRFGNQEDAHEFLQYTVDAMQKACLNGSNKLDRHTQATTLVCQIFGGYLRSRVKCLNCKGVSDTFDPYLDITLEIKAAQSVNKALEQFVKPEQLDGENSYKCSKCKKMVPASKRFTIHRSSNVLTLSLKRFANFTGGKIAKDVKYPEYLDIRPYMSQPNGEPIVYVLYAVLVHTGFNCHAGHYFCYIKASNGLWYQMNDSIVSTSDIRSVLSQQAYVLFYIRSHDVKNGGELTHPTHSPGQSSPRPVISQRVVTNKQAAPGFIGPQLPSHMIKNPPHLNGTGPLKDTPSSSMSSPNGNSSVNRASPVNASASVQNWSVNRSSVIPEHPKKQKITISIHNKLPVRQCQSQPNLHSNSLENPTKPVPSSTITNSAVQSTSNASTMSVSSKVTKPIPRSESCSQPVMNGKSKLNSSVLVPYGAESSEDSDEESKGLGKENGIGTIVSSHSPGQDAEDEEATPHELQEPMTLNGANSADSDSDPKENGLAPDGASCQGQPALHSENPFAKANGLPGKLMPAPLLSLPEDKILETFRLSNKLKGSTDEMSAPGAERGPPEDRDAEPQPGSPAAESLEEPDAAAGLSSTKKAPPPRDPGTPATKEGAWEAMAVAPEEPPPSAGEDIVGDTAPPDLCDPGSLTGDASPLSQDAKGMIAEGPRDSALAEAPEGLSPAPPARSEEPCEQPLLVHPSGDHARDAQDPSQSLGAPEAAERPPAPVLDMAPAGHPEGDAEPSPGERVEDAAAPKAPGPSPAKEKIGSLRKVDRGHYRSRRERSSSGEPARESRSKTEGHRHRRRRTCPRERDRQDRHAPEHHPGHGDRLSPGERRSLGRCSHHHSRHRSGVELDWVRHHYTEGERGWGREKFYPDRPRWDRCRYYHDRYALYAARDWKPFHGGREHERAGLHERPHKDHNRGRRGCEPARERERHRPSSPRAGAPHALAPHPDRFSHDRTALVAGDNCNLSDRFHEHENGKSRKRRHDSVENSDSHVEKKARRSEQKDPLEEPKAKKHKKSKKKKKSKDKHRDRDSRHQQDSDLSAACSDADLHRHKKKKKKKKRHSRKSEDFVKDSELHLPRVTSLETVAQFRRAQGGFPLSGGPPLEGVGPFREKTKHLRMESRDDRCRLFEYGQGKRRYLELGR
Outline: (§1)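 HEK293T lysate (495 µg per sample, in Tris/CHAPS/IGEPAL buffer with protease inhibitors) was treated in triplicate with fragment at 200 µM or with DMSO for 3 h. It was then treated with Biotin-Ahx-Ub-VS (0.5 µM final) for 1 h. Labelled DUBs were NeutrAvidin-enriched, digested with LysC and trypsin, and run by diaPASEF LC-MS/MS. Spectronaut label-free quantities were global-median-normalised. Values are average log2 ratios fragment/DMSO by unpaired t-test, using proteins with ≥2 unique peptides.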

USP46 = USP46 (UniProt P62068)
USP46, sequence (P62068 whole entry): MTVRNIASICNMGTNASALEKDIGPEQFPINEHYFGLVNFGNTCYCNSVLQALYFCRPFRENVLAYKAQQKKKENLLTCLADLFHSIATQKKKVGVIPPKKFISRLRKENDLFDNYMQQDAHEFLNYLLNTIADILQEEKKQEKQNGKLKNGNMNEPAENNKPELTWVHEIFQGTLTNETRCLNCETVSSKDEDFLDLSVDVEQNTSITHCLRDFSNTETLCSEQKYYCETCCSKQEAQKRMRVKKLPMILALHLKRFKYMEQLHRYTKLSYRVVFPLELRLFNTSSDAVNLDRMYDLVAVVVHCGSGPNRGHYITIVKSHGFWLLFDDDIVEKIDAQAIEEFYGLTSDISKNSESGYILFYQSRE
Outline: as §1

USP47 = biological target: T2, USP47 (UniProt Q96K76)
T2 sequence (whole entry): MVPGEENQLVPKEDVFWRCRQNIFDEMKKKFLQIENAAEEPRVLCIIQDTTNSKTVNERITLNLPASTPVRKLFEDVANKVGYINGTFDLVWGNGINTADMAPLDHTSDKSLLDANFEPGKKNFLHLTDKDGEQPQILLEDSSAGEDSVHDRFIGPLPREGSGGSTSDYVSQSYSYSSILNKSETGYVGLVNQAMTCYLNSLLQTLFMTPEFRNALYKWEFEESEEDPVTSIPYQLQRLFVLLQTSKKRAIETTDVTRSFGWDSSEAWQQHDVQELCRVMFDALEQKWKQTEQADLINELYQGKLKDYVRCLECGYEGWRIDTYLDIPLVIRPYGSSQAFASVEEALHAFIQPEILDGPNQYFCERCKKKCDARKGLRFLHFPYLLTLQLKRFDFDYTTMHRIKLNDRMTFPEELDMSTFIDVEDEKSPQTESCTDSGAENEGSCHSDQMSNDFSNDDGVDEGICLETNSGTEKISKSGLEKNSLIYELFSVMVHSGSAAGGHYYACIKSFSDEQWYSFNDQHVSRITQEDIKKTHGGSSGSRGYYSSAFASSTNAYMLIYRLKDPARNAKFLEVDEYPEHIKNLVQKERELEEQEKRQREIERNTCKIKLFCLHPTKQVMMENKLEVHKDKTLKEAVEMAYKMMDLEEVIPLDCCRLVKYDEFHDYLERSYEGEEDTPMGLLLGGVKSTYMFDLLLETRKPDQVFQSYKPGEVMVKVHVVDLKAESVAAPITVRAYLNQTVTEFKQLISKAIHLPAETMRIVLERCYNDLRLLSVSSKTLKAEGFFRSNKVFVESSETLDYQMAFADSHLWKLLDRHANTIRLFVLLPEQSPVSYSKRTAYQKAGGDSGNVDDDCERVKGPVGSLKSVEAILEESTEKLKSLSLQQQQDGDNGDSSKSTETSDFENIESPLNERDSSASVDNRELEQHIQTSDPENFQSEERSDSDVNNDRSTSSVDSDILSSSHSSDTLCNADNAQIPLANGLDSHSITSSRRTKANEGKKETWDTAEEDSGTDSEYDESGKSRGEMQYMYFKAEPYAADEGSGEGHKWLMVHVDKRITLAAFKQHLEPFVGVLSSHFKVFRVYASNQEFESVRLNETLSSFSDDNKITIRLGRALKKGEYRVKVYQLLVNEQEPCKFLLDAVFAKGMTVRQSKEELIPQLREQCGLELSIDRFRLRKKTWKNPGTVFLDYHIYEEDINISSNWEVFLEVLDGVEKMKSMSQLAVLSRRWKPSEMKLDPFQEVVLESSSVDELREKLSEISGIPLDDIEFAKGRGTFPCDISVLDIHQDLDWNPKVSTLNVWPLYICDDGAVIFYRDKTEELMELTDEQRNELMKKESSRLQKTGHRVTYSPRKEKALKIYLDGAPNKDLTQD
Outline: as §1

USP48 = biological target: T3, USP48 (UniProt Q86UV5)
T3 sequence (whole entry): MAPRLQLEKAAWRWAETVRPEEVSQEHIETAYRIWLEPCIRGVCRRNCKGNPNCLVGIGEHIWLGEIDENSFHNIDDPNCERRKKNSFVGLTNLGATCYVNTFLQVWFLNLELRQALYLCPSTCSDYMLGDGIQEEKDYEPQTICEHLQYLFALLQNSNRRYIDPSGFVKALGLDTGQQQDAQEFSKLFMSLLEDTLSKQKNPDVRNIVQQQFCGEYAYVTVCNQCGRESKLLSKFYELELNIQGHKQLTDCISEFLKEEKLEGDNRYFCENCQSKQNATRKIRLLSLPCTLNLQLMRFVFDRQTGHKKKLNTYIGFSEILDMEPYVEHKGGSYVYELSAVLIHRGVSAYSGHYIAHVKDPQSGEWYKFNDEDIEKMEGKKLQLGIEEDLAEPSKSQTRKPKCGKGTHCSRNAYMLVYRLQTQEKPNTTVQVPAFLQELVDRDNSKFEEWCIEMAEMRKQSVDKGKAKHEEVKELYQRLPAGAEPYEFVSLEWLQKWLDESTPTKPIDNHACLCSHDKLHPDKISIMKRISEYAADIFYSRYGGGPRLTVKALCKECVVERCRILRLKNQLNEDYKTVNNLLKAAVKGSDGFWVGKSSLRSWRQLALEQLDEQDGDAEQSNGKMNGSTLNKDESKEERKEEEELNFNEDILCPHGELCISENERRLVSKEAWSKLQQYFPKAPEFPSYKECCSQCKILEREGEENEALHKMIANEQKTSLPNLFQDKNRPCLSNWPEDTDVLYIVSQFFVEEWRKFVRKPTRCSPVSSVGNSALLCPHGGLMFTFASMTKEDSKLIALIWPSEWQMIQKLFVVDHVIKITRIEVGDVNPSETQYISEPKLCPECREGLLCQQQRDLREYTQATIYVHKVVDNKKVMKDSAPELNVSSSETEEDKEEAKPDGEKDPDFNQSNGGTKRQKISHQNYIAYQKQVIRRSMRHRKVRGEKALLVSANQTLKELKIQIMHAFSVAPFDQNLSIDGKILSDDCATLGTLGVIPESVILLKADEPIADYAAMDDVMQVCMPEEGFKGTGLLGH
Outline: as §1

USP5 = biological target: T4, USP5 (UniProt P45974)
T4 sequence (whole entry): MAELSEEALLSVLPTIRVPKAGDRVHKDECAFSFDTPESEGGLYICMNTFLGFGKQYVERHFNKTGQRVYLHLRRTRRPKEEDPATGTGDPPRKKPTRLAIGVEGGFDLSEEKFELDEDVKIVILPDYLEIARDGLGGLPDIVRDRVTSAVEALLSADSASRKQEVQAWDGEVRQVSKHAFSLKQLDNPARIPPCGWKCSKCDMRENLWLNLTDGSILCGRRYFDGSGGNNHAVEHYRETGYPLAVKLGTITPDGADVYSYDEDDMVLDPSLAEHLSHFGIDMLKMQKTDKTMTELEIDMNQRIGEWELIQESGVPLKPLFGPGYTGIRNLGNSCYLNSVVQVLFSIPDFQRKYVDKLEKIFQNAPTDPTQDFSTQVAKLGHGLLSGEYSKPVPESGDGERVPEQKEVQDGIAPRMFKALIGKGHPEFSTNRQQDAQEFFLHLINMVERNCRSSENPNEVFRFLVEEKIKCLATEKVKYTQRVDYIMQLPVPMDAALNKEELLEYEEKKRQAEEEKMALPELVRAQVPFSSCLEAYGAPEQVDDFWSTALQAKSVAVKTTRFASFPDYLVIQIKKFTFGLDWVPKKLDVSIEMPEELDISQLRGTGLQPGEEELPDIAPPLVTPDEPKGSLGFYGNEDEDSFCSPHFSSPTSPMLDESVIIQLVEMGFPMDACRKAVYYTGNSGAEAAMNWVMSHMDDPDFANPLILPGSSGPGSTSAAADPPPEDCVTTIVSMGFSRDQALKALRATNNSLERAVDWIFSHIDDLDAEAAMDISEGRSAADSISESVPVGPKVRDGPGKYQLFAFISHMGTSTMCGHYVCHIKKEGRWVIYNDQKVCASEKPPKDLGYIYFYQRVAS
Outline: as §1

USP54 = USP54 (UniProt Q70EL1)
USP54, sequence (Q70EL1 whole entry): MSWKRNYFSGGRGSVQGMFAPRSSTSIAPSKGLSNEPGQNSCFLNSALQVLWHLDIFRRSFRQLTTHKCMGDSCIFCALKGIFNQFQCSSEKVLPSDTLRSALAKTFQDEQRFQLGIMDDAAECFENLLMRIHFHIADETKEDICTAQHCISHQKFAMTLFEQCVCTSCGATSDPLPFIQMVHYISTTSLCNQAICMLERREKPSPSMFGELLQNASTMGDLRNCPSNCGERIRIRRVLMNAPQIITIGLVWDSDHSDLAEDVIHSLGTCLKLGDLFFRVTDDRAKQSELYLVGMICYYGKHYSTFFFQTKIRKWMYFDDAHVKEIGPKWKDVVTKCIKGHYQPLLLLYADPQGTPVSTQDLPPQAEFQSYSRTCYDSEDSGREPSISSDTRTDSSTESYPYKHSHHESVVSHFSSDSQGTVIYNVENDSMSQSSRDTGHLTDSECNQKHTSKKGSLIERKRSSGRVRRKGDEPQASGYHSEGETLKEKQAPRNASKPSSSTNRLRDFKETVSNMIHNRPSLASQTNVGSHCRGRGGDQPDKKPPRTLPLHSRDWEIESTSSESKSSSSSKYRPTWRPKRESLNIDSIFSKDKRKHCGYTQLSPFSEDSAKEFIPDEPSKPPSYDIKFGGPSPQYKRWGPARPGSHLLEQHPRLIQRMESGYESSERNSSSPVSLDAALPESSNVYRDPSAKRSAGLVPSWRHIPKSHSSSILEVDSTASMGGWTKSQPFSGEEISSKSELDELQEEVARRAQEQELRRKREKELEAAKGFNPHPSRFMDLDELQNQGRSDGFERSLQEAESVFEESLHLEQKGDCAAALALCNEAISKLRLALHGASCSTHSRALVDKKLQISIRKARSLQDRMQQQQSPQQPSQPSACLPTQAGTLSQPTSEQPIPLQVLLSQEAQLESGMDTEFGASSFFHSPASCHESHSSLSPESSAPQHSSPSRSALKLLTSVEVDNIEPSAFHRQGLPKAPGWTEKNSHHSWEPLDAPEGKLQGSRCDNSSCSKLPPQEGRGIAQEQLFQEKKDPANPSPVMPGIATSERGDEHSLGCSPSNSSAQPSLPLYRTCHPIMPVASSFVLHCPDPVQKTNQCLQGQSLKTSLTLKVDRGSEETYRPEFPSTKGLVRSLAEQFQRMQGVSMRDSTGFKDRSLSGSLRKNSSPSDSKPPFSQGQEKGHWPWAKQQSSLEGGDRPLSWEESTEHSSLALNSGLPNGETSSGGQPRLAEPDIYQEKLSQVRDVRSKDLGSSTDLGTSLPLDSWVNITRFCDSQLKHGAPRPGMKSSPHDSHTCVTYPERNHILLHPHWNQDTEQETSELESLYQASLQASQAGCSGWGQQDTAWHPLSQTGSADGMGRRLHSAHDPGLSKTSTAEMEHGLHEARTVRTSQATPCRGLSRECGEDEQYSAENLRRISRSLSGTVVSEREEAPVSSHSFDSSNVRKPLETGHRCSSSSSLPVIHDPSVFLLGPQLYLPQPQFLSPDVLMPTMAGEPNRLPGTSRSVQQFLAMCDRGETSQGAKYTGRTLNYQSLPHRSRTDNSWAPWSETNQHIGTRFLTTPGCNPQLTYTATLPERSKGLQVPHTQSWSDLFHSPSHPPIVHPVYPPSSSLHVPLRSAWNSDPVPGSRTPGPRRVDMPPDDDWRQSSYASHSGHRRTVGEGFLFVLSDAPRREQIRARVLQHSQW
Outline: as §1

USP7 = USP7 (UniProt Q93009)
USP7, sequence (Q93009 whole entry, looked up): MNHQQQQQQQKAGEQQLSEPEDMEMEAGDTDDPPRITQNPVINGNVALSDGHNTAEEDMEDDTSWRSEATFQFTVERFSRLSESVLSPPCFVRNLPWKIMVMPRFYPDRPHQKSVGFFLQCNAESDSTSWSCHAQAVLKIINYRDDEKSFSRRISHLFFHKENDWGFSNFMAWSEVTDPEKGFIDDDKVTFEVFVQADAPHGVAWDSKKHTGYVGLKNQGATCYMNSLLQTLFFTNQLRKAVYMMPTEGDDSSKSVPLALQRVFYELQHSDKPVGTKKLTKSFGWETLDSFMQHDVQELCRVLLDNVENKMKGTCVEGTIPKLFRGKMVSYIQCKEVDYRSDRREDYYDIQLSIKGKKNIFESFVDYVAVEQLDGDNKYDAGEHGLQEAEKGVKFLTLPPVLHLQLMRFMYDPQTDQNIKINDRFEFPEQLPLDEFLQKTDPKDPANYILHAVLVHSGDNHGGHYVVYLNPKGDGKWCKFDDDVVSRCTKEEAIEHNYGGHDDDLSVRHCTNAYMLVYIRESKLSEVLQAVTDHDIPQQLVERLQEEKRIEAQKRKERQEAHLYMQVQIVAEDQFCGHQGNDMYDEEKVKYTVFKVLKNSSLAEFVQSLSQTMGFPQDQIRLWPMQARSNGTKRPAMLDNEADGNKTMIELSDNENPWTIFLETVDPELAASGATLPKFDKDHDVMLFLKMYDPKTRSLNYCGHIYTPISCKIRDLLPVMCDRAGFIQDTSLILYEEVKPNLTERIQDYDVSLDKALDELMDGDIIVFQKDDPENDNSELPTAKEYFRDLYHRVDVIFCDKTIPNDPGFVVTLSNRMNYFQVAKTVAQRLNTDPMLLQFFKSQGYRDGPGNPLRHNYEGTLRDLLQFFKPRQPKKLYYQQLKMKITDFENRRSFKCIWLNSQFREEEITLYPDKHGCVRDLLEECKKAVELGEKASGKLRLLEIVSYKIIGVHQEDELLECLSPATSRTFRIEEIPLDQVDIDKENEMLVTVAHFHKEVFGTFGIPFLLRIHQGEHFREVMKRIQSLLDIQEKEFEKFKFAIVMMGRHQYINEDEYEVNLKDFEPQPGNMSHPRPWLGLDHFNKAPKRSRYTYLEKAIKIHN
Outline: as §1

USP8 = biological target: T5, USP8 (UniProt P40818)
T5 sequence (whole entry): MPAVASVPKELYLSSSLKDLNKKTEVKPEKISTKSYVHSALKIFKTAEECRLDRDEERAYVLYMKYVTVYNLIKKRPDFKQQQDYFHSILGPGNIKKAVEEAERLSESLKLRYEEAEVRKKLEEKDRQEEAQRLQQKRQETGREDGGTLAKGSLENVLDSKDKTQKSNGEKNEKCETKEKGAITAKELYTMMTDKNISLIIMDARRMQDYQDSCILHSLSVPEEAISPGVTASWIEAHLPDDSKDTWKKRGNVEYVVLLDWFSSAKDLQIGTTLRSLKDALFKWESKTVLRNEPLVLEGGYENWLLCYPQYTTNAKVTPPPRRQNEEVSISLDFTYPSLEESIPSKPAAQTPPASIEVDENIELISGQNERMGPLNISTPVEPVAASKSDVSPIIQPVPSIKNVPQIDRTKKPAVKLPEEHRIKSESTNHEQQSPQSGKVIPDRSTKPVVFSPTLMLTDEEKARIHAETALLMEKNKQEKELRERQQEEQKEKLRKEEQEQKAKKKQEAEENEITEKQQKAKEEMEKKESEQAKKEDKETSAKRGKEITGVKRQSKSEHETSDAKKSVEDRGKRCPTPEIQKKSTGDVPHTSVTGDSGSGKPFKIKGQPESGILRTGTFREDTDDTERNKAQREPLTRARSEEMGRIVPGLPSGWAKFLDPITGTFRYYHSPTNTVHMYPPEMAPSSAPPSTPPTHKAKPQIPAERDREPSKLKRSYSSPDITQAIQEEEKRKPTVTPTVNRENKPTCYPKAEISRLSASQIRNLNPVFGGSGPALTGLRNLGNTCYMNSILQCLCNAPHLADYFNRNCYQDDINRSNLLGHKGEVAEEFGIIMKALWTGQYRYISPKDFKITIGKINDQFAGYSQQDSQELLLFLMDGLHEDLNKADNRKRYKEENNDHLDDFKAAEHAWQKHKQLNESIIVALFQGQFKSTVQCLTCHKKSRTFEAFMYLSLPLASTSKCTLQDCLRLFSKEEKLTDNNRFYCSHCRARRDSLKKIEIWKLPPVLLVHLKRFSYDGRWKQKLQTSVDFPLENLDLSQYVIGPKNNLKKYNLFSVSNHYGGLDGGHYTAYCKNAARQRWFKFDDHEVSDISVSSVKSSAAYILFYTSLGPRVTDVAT
Outline: as §1

Measured: log2 ratio of Biotin-Ahx-Ub-VS probe labelling

Cc1ccc(N2CCC(NC(=O)CCl)C2=O)cc1 (stereo not drawn)
inactive: USP42 -0.0605 | USP46 0.123 | USP47 -0.186 | USP48 0.139 | USP5 0.412 | USP54 0.213 | USP7 -0.0706 | USP8 0.0227

Reference: the supplement of paper PMC11732987, “Enantioselective OTUD7B fragment discovery through chemoproteomics screening and high-throughput optimisation” (Communications Chemistry, 2025)
